# ATXN viability – cell viability loss in ATXN counter-screen; S2 cells (HEK-293 line with an ATXN2-luciferase reporter) viability, CellTiter-Fluor protease fluorescence, 24 h; Potency, µM (doses to about 56.7 µM), usual class: cytotoxic; 400,000 compounds, 0.49% hits; further: nearly all actives have a fitted effect of over 40% in size
# TGFb inhibitor – blocks TGF-b signaling; Potency, µM (series often up to 46.1 µM), most hits filed as inhibitors; 410,000 compounds, 1.2% hits; HepG2 CAGA-GFP TGF-b/SMAD3 reporter, GFP fluorescence, 18 h; TGF-beta stimulated, 500 pg/mL final; further: nearly all actives have a fitted effect of over 65% in size
#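 Cell-based qHTS in HEPG2 carrying a CAGA-GFP Smad reporter; compounds added before 500 pg/mL final TGF-beta, 18 h incubation at 37 degrees C, GFP fluorescence quantified per cell by imaging cytometry.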
# ALOX12 inh – inhibitors of human 12S-lipoxygenase ALOX12; P18054; purified 12hLO, xylenol orange hydroperoxide absorbance; Potency, µM (doses to about 108 µM), actives largely listed as inhibitors; 580,000 compounds, 1.1% hits; AID 1671190
#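 Purified human 12hLO (150 nM final) in 25 mM Hepes, 0.01% Triton X-100, pH 7.0 was preincubated 15 min at room temperature with compound. Then 40 uM arachidonic acid was added, 30 min. Hydroperoxide was read by Fe-XO absorbance ratio 573/405 nm.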
# ATXN2 expr inh – ATXN2 expression inhibition; Potency, µM (titrated, usually from 57 µM), hits mostly inhibitors; HEK-293 ATXN2-luciferase reporter, luminescence, 24 h; 360,000 compounds, 0.72% hits; further: nearly all actives have a fitted effect of over 55% in size
#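 ATXN2-luciferase reporter cells (luciferase flanked by upstream and downstream ATXN2 gene portions) were treated 24 h at 37 °C with compounds at up to 57 uM. SteadyGlo luminescence gave expression; GF-AFC fluorescence gave viability.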
# HepG2 tox – kills HepG2 cells in TGF-b inhibitor counter-screen. HepG2 CAGA-GFP viability, ATP luminescence, 18 h. 410,000 compounds, 0.76% hits. Potency, µM (top dose mostly 46.1 µM), actives largely listed as cytotoxic. AID 588856
#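 CellTiter-Glo luminescence gave cytotoxicity after 18 hours at 37 degrees C. The cells were HepG2 CAGA-GFP in 1% FBS DMEM, stimulated with 500 pg/mL TGF-beta after compound addition. %Activity was normalised to no-cell wells (complete cell-killing) and DMSO (no toxicity), and curves were fitted and classified.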
# SK-N-SH 3D tox – reduced viability of SK-N-SH 3D spheroids, orthogonal test. Potency, µM (titrated, usually from 30.7 µM), hits mostly inhibitors. 65 compounds, 70% hits. shares compounds with ATXN2 expr inh. SK-N-SH 3D spheroid viability, PI/Hoechst imaging, 72 h
# SJGBM2 3D viab – SJ-GBM2 spheroid viability loss, orthogonal 3D screen; SJ-GBM2 3D spheroid viability, PI/Hoechst imaging, 72 h; 65 compounds, 80% hits; shares compounds with ATXN2 expr inh; Potency, µM (doses to about 30.7 µM), most hits filed as inhibitors
# Daoy spheroid – kills Daoy spheroids in orthogonal 3D test. AID 1347137. shares compounds with ATXN2 expr inh. 65 compounds, 50% hits. Potency, µM (series often up to 30.7 µM), hits mostly inhibitors. Daoy 3D spheroid viability, PI/Hoechst imaging, 72 h
# TC32 3D casp – activates caspase in TC32 3D spheroids. shares compounds with ATXN2 expr inh. TC32 3D spheroids, caspase-3/7 fluorescence imaging, 24 h. Potency, µM (series often up to 30.7 µM), most hits filed as inhibitors. 65 compounds, 30% hits
# TC32 spheroid – kills TC32 spheroids in orthogonal 3D test; TC32 3D spheroid viability, PI/Hoechst imaging, 72 h; shares compounds with ATXN2 expr inh; 65 compounds, 60% hits; AID 1347139; Potency, µM (top dose mostly 30.7 µM), actives largely listed as inhibitors
# MG63 spheroid – MG-63 (6-TG R) 3D spheroid viability loss; shares compounds with ATXN2 expr inh; MG-63 (6-TG R) 3D spheroid viability, PI/Hoechst imaging, 72 h; Potency, µM (highest dose often 30.7 µM), actives largely listed as inhibitors; 65 compounds, 50% hits
# RD spheroid – RD 3D spheroid viability loss; 65 compounds, 50% hits; Potency, µM (highest dose often 30.7 µM), usual class: inhibitors; shares compounds with ATXN2 expr inh; RD rhabdomyosarcoma 3D spheroid viability, PI/Hoechst imaging, 72 h
# A number is an active result; 0 = inactive; ? = inconclusive; - = no result shown. This is a sample that favours compounds with a hit; in the whole collection about 2.7% have one here. The call rests on the fitted dose curve; in most records, active means well fitted curve in the direction sought with a large enough effect; inconclusive means small, poorly fitted or top-dose-only effect, or another doubt; inactive means no such curve, though single readings can be large; an effect the other way counts as inactive or inconclusive.
SMILES,ATXN viability,TGFb inhibitor,ALOX12 inh,ATXN2 expr inh,HepG2 tox,SK-N-SH 3D tox,SJGBM2 3D viab,Daoy spheroid,TC32 3D casp,TC32 spheroid,MG63 spheroid,RD spheroid
COc1ccc(C(=O)NC(=S)Nc2ccc(CN3CCOCC3)cc2)cc1,?,0,?,0,0,-,-,-,-,-,-,-
N#Cc1cccc(CNS(=O)(=O)Cc2ccccc2)c1,-,-,0,-,-,-,-,-,-,-,-,-
CC(C)C[C@H](NC(=O)[C@H](Cc1ccccc1)NC(=O)c1cnccn1)B(O)O,50µM,-,0,0.027µM,-,0.01µM,0.016µM,0.032µM,0.18µM,0.018µM,0.081µM,0.011µM
O=C(CSc1ncnc2ccccc12)Nc1ccc(Cl)cc1Cl,-,-,0,-,-,-,-,-,-,-,-,-
CC(=O)OCC(=O)[C@@]12N=C(C)O[C@@H]1C[C@H]1[C@@H]3CCC4=CC(=O)C=C[C@]4(C)[C@H]3[C@@H](O)C[C@@]12C,0,-,-,0,-,0,?,0,0,0,0,0
COc1cc(C(C)=O)ccc1OCCCN1CCC(c2noc3cc(F)ccc23)CC1,0,-,?,0,-,?,4.1µM,16µM,0,0,13µM,14µM
O=C(NCc1ccc(Cn2cccn2)cc1)c1cn[nH]c1-c1ccccc1,-,-,0,-,-,-,-,-,-,-,-,-
CC(C)(C)NC(=O)[C@H]1CN(Cc2cccnc2)CCN1C[C@@H](O)C[C@@H](Cc1ccccc1)C(=O)N[C@H]1c2ccccc2C[C@H]1O,-,-,0,?,-,0,0,0,0,0,0,0
CC(=O)N1CCc2c(sc(NC(=O)CSc3ccccc3)c2-c2nc3ccccc3s2)C1,-,0,?,-,0,-,-,-,-,-,-,-
COC(=O)CN1C(=O)C(O)(CC(=O)c2cccc(Br)c2)c2ccccc21 (centres undefined),0,0,0,0,0,-,-,-,-,-,-,-
CCN1CCN(C(=O)c2ccc3c(=O)n(Cc4ccccc4OC)c(=S)[nH]c3c2)CC1,0,0,?,0,0,-,-,-,-,-,-,-
Cn1cc(CNCC2CCN(c3ncc(C(=O)NO)cn3)CC2)c2ccccc21,-,-,0,0,-,0.02µM,0.026µM,0.18µM,?,0.064µM,0.72µM,0.32µM
CCOc1cc(N2CCC(O)CC2)ccc1Nc1ncc2c(n1)N(C)c1ccccc1C(=O)N2C,-,-,?,0,-,?,0,0,0,0,0,?
O=C1C(Cl)=C(NCCN2CCOCC2)C(=O)c2ncccc21,-,-,?,9.7µM,-,3.2µM,4.6µM,6.4µM,0,11µM,5.1µM,11µM
O=C(NCCc1c[nH]c2ccccc12)c1ccccc1,0,0,0,0,0,-,-,-,-,-,-,-
COC(=O)Nc1nc2ccc(C(=O)c3ccc(F)cc3)cc2[nH]1,-,-,0,0,-,1µM,0.91µM,?,?,2µM,?,?
Cc1ccc(-c2ncn(-c3ccc(Nc4nccc(-c5cccc(N6CCOCC6)c5)n4)cc3)n2)cn1,-,-,0,4.9µM,-,0.91µM,1.6µM,-,0,0,0,?

# Screening data (PubChem BioAssay)
